Measured values as given in PubChem BioAssay (NCI).
Compounds without any hit were thinned out: in the full panel of roughly 79,000, 15% have a hit. Unmarked numbers belong to inactive results. Calls of active or inactive are those of the source. No stated cut-off is given here; in the data, active means growth inhibition above about 70%; inactive means the rest.

What was measured:
[1] = NCI Yeast Anticancer Drug Screen. Data for the rad50 strain (AID 155);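 further: 0% = growth of vehicle-only cultures of the same strain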; conditions: S. cerevisiae rad50 strain growth inhibition, stronger effect = higher value
In short: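 Inhibition values express reduced yeast growth in compound-treated cultures relative to vehicle-treated controls.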

[2] = NCI Yeast Anticancer Drug Screen. Data for the mec2-1 strain (AID 157); conditions: S. cerevisiae mec2-1 strain, stronger effect = higher value
In short: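 Yeast mec2-1 mutant treated with compound. Readout: growth inhibition vs vehicle controls.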

[3] = NCI Yeast Anticancer Drug Screen. Data for the sgs1 mgt1 strain (AID 161);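 further: 0% = growth of cultures given vehicle only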; conditions: S. cerevisiae sgs1 mgt1 strain, stronger effect = higher value
In short: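 Read-out: growth inhibition vs vehicle controls. Cells: mutant yeast strain deficient in DNA damage repair.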

[4] = NCI Yeast Anticancer Drug Screen. Data for the cln2 rad14 strain (AID 165);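 further: 0% = growth equal to vehicle treated cultures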; conditions: S. cerevisiae cln2 rad14 strain, stronger effect = higher value
In short: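 cln2 rad14 yeast strain; compound exposure; growth inhibition read vs vehicle controls.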

[5] = NCI Yeast Anticancer Drug Screen. Data for the bub3 strain (AID 167); conditions: S. cerevisiae bub3 mutant strain, stronger effect = higher value
In short: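 Steps: expose the mutant yeast strain to compound; grow alongside vehicle-treated cultures; measure growth; express inhibition against the vehicle cultures.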

[6] = NCI Yeast Anticancer Drug Screen. Data for the mlh1 rad18 strain (AID 175); conditions: S. cerevisiae mlh1 rad18 strain growth inhibition, stronger effect = higher value
In short: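 Yeast w/ defined DNA-repair lesions; compound exposure; growth vs vehicle controls → % inhibition.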

[7] = at 5.0 µM (retest, dose inferred, filed as 0.5)
[8] = at 50.0 µM (retest, dose inferred, filed as 5.0)

Row | SMILES | growth inhibition [1, 7] | growth inhibition [1, 8] | growth inhibition ([1]; at 50.0 µM) | growth inhibition [2, 7] | growth inhibition [2, 8] | growth inhibition ([2]; at 50.0 µM) | growth inhibition [3, 7] | growth inhibition [3, 8] | growth inhibition ([3]; at 50.0 µM) | growth inhibition [4, 7] | growth inhibition [4, 8] | growth inhibition ([4]; at 50.0 µM) | growth inhibition [5, 7] | growth inhibition [5, 8] | growth inhibition ([5]; at 50.0 µM) | growth inhibition [6, 7] | growth inhibition [6, 8] | growth inhibition ([6]; at 50.0 µM)
1 | CC(C)(C)[Si](C)(C)OCC1OC(n2cc(I)c(N)nc2=O)C(O[Si](C)(C)C(C)(C)C)C1O[Si](C)(C)C(C)(C)C (stereo not given) | 48% | 97% (active) | 27.1% | 9% | 98% (active) | 60.8% | 85% (active) | 98% (active) | 36.1% | 1% | 51% | 32.3% | 9% | 99% (active) | 38.4% | 33% | 94% (active) | 86.7% (active)
2 | CCOC(=O)/C(C#N)=C/c1ccccc1Br | 11% | 18% | 50% | -19% | 3% | 20.4% | 7% | 13% | -0.75% | 39% | 17% | 3.6% | 31% | 20% | 1.2% | -9% | -4% | 6.6%
3 | O=C(CSc1nccc(=O)[nH]1)c1ccccc1 | 2% | 24% | 89.4% (active) | 1% | 38% | 81.7% (active) | 5% | 7% | 60.1% | -5% | 4% | 32.4% | -2% | 40% | 86% (active) | 4% | 52% | 40.8%
4 | COc1cc(N=Nc2ccccc2)cc(/C=N/NC(N)=S)c1O | -2% | 46% | 73.8% (active) | 3% | 59% | 67.2% | 9% | 85% (active) | 88.8% (active) | -9% | 37% | 78.8% (active) | 1% | 61% | 58.3% | 4% | 73% (active) | 90.8% (active)
5 | NSc1ccccn1 | 7% | 74% (active) | 90.4% (active) | 9% | 93% (active) | 93.5% (active) | 11% | 79% (active) | 97.8% (active) | 29% | 84% (active) | 89.7% (active) | 3% | 92% (active) | 99% (active) | 4% | 85% (active) | 96.7% (active)
6 | COc1ccc(C(c2ccc(N(C)C)cc2)c2ccc(N(C)C)cc2)cc1 | 97% (active) | 85% (active) | 93.5% (active) | 98% (active) | 88% (active) | 93% (active) | 99% (active) | 89% (active) | 94% (active) | 98% (active) | 85% (active) | 41.6% | 99% (active) | 90% (active) | 94.5% (active) | 99% (active) | 87% (active) | 73.2% (active)
7 | OC(Cc1ccc2ccccc2c1)CN1CCC(c2ccccc2)CC1 (stereo not given) | 56% | 84% (active) | 89.3% (active) | 37% | 80% (active) | 83.5% (active) | 24% | 76% (active) | 91.2% (active) | 70% (active) | 88% (active) | 90.1% (active) | 67% | 96% (active) | 91.6% (active) | 81% (active) | 94% (active) | 90.5% (active)
8 | C/C(=N\NC(=O)C[n+]1ccccc1)c1sc(-c2nc(C)c(/C(C)=N/NC(=O)C[n+]3ccccc3)s2)nc1C | 95% (active) | 97% (active) | 97.2% (active) | 97% (active) | 99% (active) | 96.8% (active) | 98% (active) | 97% (active) | 96.9% (active) | 92% (active) | 97% (active) | 93% (active) | 95% (active) | 97% (active) | 96.8% (active) | 93% (active) | 98% (active) | 96.4% (active)
9 | O=C1C(=O)C(Br)(c2ccccc2)C(=O)C1c1ccccc1 (stereo not given) | -16% | 4% | 52.5% | -22% | 2% | 71.4% (active) | -19% | 8% | 13.2% | -2% | 72% (active) | 93.8% (active) | 85% (active) | 97% (active) | 97.7% (active) | 7% | 20% | 97.7% (active)
10 | [N-]=[N+]=Nc1c(C=O)c(=O)n(-c2ccccc2)c2ccccc12 | 8% | 57% | 67.2% | -1% | 60% | 80.4% (active) | -5% | 47% | 79% (active) | 0% | 29% | 63.5% | -23% | 26% | 63.6% | 6% | 67% | 68.7%
